# Screens: PubChem, National Center for Advancing Translational Sciences (NCATS)
# This is a sample that favours compounds with a hit; in the whole collection about 12% have one here.
# G9a inh = G9a (human) methyltransferase inhibition; Q96KQ7; G9a H3K9 monomethylation, AlphaScreen, 2 h; Potency, µM (top dose mostly 102 µM), for the others: top-dose activity, negative = inhibition, hits mostly inhibitors; 350,000 tested, 8.8% active; also: potency is read from the fitted curve at half-maximal effect; % is scaled to controls: 0 for no effect and ±100 for the full control effect; nearly all actives have a fitted effect of over 75% in size
#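 AlphaScreen detection with an anti-monomethyl H3K9 antibody quantified product after a 2 h room-temperature reaction containing 500 nM biotinylated H3K9 peptide, 20 µM SAM and 20 nM enzyme, which had been preincubated 15 min with compound.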
# HP1b binding inh = inhibitors of HP1-beta chromodomain binding to methylated histone tails. P83916. AlphaScreen HP1-beta / biotin-H3K9me3 peptide binding. Potency, µM (doses to about 114 µM), inactives show at the highest dose activity change, negative = inhibition, usual class: inhibitors. AID 540317. 390,000 tested, 0.56% active; also: potency is read from the fitted curve at half-maximal effect; nearly all actives have a fitted effect of over 70% in size
#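 HP1-beta protein (50 nM final) preincubated 30 min at room temperature with biotinylated H3(1-18)K9me3 peptide (50 nM) in PBS pH 7.4, 0.01% Tween-20, then compound added for 30 min. AlphaScreen streptavidin donor/nickel chelate acceptor beads (10 ug/mL final), 30 min dark, luminescence read.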
# JMJD2A Tudor = blocks the human JMJD2A Tudor domain. 390,000 tested, 4.4% active. AID 504339. Potency, µM (series often up to 114 µM), for the others: top-dose activity change, negative = inhibition, usual class: inhibitors. AlphaScreen JMJD2A-Tudor / H3K4me3 peptide binding; also: potency is read from the fitted curve at half-maximal effect; % is scaled to controls: 0 for no effect and ±100 for the full control effect; nearly all actives have a fitted effect of over 50% in size
# BAZ2B block = inhibitors of human BAZ2B bromodomain; Q9UIF8; AlphaScreen BAZ2B-H3K14Ac peptide displacement; Potency, µM (series often up to 114 µM), for the others: at the top dose activity change, negative = inhibition, actives largely listed as inhibitors; 360,000 tested, 4.4% active; AID 504333; also: potency is read from the fitted curve at half-maximal effect; % is scaled to controls: 0 for no effect and ±100 for the full control effect; nearly all actives have a fitted effect of over 60% in size
#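 Compounds, titrated to a top concentration of 110 uM, were incubated 30 min at room temperature with preformed BAZ2B/acetyl-K14 H3 peptide complex (50 nM each). Proximity signal was measured by AlphaScreen after 20 min with beads.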
# PI5P4K alpha inh = blocks human PI5P4K alpha kinase activity; P48426; 330,000 tested, 1.2% active; max response, %; PI5P4Kalpha enzyme, ADP-Glo luminescence, 60 min; stronger effect = lower value; active = max response of -50% or lower; inconclusive = between -30% and -50%; inactive = -30% or higher; also: value at the top dose of about 77 µM; % is scaled to controls: 0 for no effect and ±100 for the full control effect
# Target sequence (P48426 whole entry, looked up): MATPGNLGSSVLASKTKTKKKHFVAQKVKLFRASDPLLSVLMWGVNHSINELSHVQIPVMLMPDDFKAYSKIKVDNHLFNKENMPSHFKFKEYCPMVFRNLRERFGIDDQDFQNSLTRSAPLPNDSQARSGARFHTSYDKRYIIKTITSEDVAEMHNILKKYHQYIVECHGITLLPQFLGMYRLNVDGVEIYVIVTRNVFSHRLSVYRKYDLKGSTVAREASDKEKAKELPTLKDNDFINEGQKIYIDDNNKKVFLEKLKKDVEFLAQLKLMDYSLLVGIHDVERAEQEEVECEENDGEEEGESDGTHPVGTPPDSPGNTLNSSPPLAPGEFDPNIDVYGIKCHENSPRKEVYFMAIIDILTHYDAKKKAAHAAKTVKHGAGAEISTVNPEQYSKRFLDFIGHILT
#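 Compounds were pin-transferred onto PI5P4Kalpha and substrate in HEPES pH 7.4 buffer with EGTA, CHAPS and 5% DMSO. ATP (5 microM final) started the reaction, which ran 60 minutes at room temperature before ADP-Glo detection.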
# PLK1 PBD inh = inhibitors of human PLK1 polo-box domain binding; P53350; Plk1 PBD binding of FITC phosphopeptide, fluorescence polarization; Potency, µM, for the others: max response, negative = inhibition, usual class: inhibitors; 360,000 tested, 2.8% active; AID 720504; also: potency is read from the fitted curve at half-maximal effect; series mostly up to about 57 µM; % is scaled to controls: 0 for no effect and ±100 for the full control effect; nearly all actives have a fitted effect of over 65% in size
# An asterisk follows results filed as active; ? = inconclusive; . = not tested or not shown; [ ] = remark or other dose. Unless noted, calls follow the shape of the dose curve; as a rule, active = well fitted curve in the direction sought with a large enough effect; inconclusive = small, poorly fitted or top-dose-only effect, or another doubt; inactive = no such curve, though single readings can be large; an effect the other way counts as inactive or inconclusive.
SMILES,G9a inh,HP1b binding inh,JMJD2A Tudor,BAZ2B block,PI5P4K alpha inh,PLK1 PBD inh
COc1cc2nc(CN3C(=O)c4ccccc4C3=O)oc(=O)c2cc1OC,-38%,12%,-28%,-5%,-5,-3%
CC(=O)N1CCC(Nc2ccc(C)cc2)CC1,?,11%,-20%,3%,1,-13%
Cc1ccc(-c2cc(-c3ccc4c(c3)NC(=O)CO4)nc3c2COc2ccccc2-3)cc1,7%[59 µM],36%,-12%,-34%,.,.
COc1ccc(OC)c(-c2csc(NC(=O)Cc3cc(OC)c(OC)c(OC)c3)n2)c1,19%,12%,-16%,1%,5,-4%
COCCNC(=O)NC(=O)CSc1nc(C)c(C)c(C)n1,45µM*,45%,9%,-1%,1,-19%
COc1cc(/C=C2/CCc3ccccc3C2=O)cc(OC)c1OC,24%[59 µM],4%,-14%,3%,4,0%
Cn1c(=O)c(C(=O)COC(=O)c2cc(C(F)(F)F)nc3c(C(F)(F)F)cccc23)c(N)n(CC2CC2)c1=O,50µM*,.,.,-39%,.,.
CC1=C(C)C(C)=C(C#N)C(=C(C#N)C#N)N1,40µM*,6%,-19%,?,0,-9%
CC1CCN(S(=O)(=O)c2nnc(NC(=O)c3ccccc3Br)s2)CC1,2%,47%,-11%,13%,10,-23%
O=C(c1ccc2c3n(nc2c1)-c1ccc(Cl)cc1CO3)N1CCCCC1,-22%[12.7 µM],22%,-27%,-34%,-5,-1%
Cc1ccc(S(=O)(=O)/N=C2/NC(=O)/C(=C\c3cc(Br)cc(Br)c3O)S2)cc1,32µM*,?,50µM*,32µM*,-78*,19%
COc1ccc(NC(=O)C2CCN(S(=O)(=O)c3cn(C)cn3)CC2)cc1Cl,11%[59 µM],11%,-9%,1%,.,.
CC1(C)Cc2c(c(N3CCCCC3)[nH]c(=S)c2C#N)CS1,2%[59 µM],27%,-18%,5%,1,-27%
CCOc1ccc(NC(=O)c2c(NCc3cccs3)sc3c2CCCCC3)cc1,8.9µM*,-5%,?,?,.,.
COc1ccc(NC(=O)CCC(=O)Nc2nnc(C3CCCCC3)s2)c(OC)c1,71µM*,27%,-10%,-11%,0,-24%
CC(=O)c1csc(-c2cccc(-c3nc4ccc(Cl)cn4c3NC3CCCCC3)c2)c1,2%[2.33 µM],-7%,?,56µM*,-2,-20%
CCN(CC)C(=S)NC(=O)Cc1ccccc1,14%,47%,0%,-17%,-8,-6%
O=C(O)CC/C(=C\c1ccc(N2CCCC2)c([N+](=O)[O-])c1)c1nc2ccccc2s1,13µM*,?,-35%[57.1 µM],40µM*,-21,34µM*
CC(=O)C1=C(C)NC(SCC(=O)c2cc(Cl)ccc2Cl)=C(C#N)C1c1ccco1 (stereo unspecified),32µM*,-3%,?,2%,.,-18%
Cc1nc(N)sc1-c1csc(Nc2ccccn2)n1,?,-46%,79µM*,-38%,?,?
O=C(NC(=S)N1CCN(Cc2ccccc2)CC1)c1ccco1,50µM*,6%,-23%,-28%,-1,-5%
COc1ccc(-c2cc(C3CCN(Cc4ccc([N+](=O)[O-])cc4)CC3)[nH]n2)cc1,45µM*,?,45µM*,?,33,-13%
Cn1cc(C(=O)O)c(=O)c2cc(S(=O)(=O)N3CCCCC3)ccc21,?,2%,89µM*,-2%,.,.
COc1ccc(N2CCN(Cc3oc(CO)cc(=O)c3O)CC2)cc1,?,46%,?,?,4,-13%
O=C(COC(=O)c1ccc(S(=O)(=O)NCc2ccco2)cc1)Nc1ccccc1OC(F)F,50µM*,4%,-19%,47%,-11,-1%
CN1CCN(CCCN(Cc2ccco2)C(=S)Nc2ccc(Cl)cc2)CC1,-41%,15%,-23%,10%,-1,-11%
